# Reference: PubChem BioAssay AID504834 (National Center for Advancing Translational Sciences (NCATS), 2011)
# Screen size: about 320,000 compounds; about 22,000 (6.9%) were called active. Not shown: some 27% with an inconclusive outcome. The call rests on the fitted dose curve; in most records, active means well fitted inhibition curve with a large enough effect; inconclusive means small, poorly fitted or top-dose-only effect, or another doubt; inactive means no such curve, though single readings can be large or run the other way. For the sample, actives were picked, then their nearest neighbours and some compounds at random.
# Assay: Primary qHTS for delayed death inhibitors of the malarial parasite plastid, 96 hour incubation
# Conditions: P. falciparum luciferase reporter growth; series mostly up to 28.7 µM; activity change, negative = inhibition: at the top concentration
# In short: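 Parasite growth measured via integrated firefly luciferase reporter in P. falciparum. Infected erythrocytes at 2% hematocrit, 0.05% parasitemia final were treated 96 hours at 37 C under 5% CO2, and luminescence was read.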
# On the % scale 0 is the no-effect control and ±100 the full control effect; potency means the concentration at half of the fitted maximal effect.
SMILES,"activity change, negative = inhibition",Potency
CSc1ccccc1NC(=O)C(C)N1C(=O)c2ccccc2S1(=O)=O (stereo not drawn),18.5% (inactive),–
O=C(C1CC(=O)N(c2ccc(F)cc2)C1)N1CCN(c2ccccc2)CC1 (stereo not drawn),49.1% (inactive),–
COc1ccc(C)cc1NC(=S)N1CCOCC1,–,10.4 µM (active)
CCC(CC)c1nnc(NC(=O)C2=COCCO2)s1,65.7% (inactive),–
COc1ccc(N(C)S(=O)(=O)c2cccc3nsnc23)cc1,24.7% (inactive),–
CN(C)C(=O)c1nc2ccc(Cl)cn2c1CNCc1cccc(OC(F)(F)F)c1,-21% (inactive),–
COc1ccc(-c2cc(C(=O)NCCCN3CCOCC3)no2)cc1,23.3% (inactive),–
Cc1ccc(NS(=O)(=O)c2c(C)[nH]c(C)c2C(=O)N2CCCCC2)c(C)c1,-29.1% (inactive),–
CC(C)CCNC(=O)c1cccnc1Sc1ccccc1,55.7% (inactive),–
CC(C(=O)NCCc1ccc(S(N)(=O)=O)cc1)N1C(=O)CC(C)(C)Sc2ccccc21 (stereo not drawn),8.48% (inactive),–
O=S(=O)(c1cccs1)N1CCN(Cc2ccccc2)CC1,3.61% (inactive),–
Cc1ccc(S(=O)(=O)N(CC(=O)N2CCc3ccccc3C2)c2cccc(Cl)c2)cc1,–,8.28 µM (active)
COc1ccc(N(C(=O)CNC(=O)c2ccco2)C(C(=O)NCC2CCCO2)c2ccccc2)cc1Cl (stereo not drawn),8.89% (inactive),–
CCOc1cc(/C=N/Nc2cc(C)nc3ccc(C)cc23)ccc1O,-21.3% (inactive),–
Cc1cc(C)n(-c2ccc(NC(=O)C3CCCCN3C(=O)c3cccs3)cc2)n1 (stereo not drawn),33.4% (inactive),–
CCC(C)N(C)C1CCN(C(=S)Nc2ccc(OC)cc2)CC1 (stereo not drawn),-7.01% (inactive),–
CC1=C(C(N)=O)C(c2ccc(Br)cc2)n2ncnc2N1 (stereo not drawn),9.45% (inactive),–
CC1(C)CC2CC(C)(CN2c2ncnc3ccc(Br)cc23)C1 (stereo not drawn),–,16.5 µM (active)
C/C=C/c1ccc(OCC(=O)OCC(=O)Nc2c(C)nn(-c3ccccc3)c2C)c(OC)c1,9.93% (inactive),–
Cc1ccc(SCc2c(C(=O)N/N=C/c3cccnc3)nnn2-c2nonc2N)cc1,-6.32% (inactive),–
Cc1onc(-c2ccccc2)c1C(=O)N=C(N)c1ccc(Cl)cc1,-3.39% (inactive),–
COc1cccc(NC(=O)COC(=O)/C=C/c2ccco2)c1,-5.91% (inactive),–
Cc1cccc(N2C(=O)N3[C@H](c4ccc(F)cc4)[C@@H]4C(=O)N(C5CCCCC5)C(=O)[C@@H]4[C@]3(Cc3ccccc3)C2=O)c1,–,13.1 µM (active)
O=C(Nc1ccccc1)c1ccc2c(c1)OCCCO2,1.97% (inactive),–
CCOc1ncccc1C(=O)NNC(=O)c1cccc(S(=O)(=O)Nc2ccccc2OC)c1,9.01% (inactive),–
Cc1ccc2nc(-c3ccccc3)cc(C(=O)O)c2c1,13.1% (inactive),–

SMILES,"activity change, negative = inhibition",Potency
CNC(=O)c1ccc(NC(=O)c2cccc(C(F)(F)F)c2)cc1,6.47% (inactive),–
Brc1ccc(C2CC(c3ccccc3)=Nc3ccccc3N2)cc1 (stereo not drawn),-26% (inactive),–
N#Cc1cccc(CN2CCC(=O)N(CCO)CC2)c1,93% (inactive),–
O=C(Nc1ccc(NC(=O)c2ccc3c(c2)OCO3)cc1)c1cccc(Cl)c1,-12.7% (inactive),–
COc1ccc(OC)c(NC(=S)N2CCc3ccccc3C2)c1,–,4.15 µM (active)
C=CCn1c(SCC(=O)NC23CC4CC(CC(C4)C2)C3)nc(O)cc1=O,-29.2% (inactive),–
CCOC(=O)Cc1csc(SCC(=O)Nc2ccc(C)cc2F)n1,21.7% (inactive),–
O=S(=O)(c1ccc(SCc2ccccc2)nc1)N1CCCCCC1,5.66% (inactive),–
CC(OC(=O)c1ccccc1NCCO)C(=O)Nc1ccnn1C(C)C (stereo not drawn),9.28% (inactive),–
COc1ccc(OCCC(=O)c2ccc(OC)cc2)cc1,28.2% (inactive),–
COc1ccc(COC(=O)NC(C(=O)O)c2ccccc2)cc1 (stereo not drawn),82% (inactive),–
COc1ccc(CCNC(=O)c2nnc(CS(=O)(=O)c3ccccc3)o2)cc1OC,21.2% (inactive),–
O=C(CS(=O)(=O)Cc1ccccc1)NCC1CCCO1 (stereo not drawn),–,2.94 µM (active)
COC(=O)CN1C(C)=Nc2ccc(Br)cc2C1c1ccccc1 (stereo not drawn),-2.01% (inactive),–
Cc1csc(NC(=O)CSc2nc(=O)n(CCCN(C)C)c3c2CCC3)n1,5.37% (inactive),–
Cc1ccc(NC(=O)N2CCC(c3nc4c(nnn4Cc4c(F)cccc4Cl)c(=O)[nH]3)CC2)cc1,–,9.28 µM (active)
Cn1nc(C(F)(F)F)cc1-c1ccc(/C=C(\C#N)C(=O)c2cccc(C(F)(F)F)c2)s1,54.3% (inactive),–
CCCC(C)C(=O)NCc1ccncc1 (stereo not drawn),0% (inactive),–
CC(C)(C)OC(=O)NNc1c2ccccc2nc2ccccc12,-26.2% (inactive),–
Cc1ccc(N2CC(C(=O)N3CCC4(CC3)CC(=O)c3ccccc3O4)CC2=O)cc1C (stereo not drawn),–,11.7 µM (active)
COC(=O)c1c(NC(=O)c2ccccc2F)sc2c1C(C(=O)OC)CC2 (stereo not drawn),1.77% (inactive),–
O=C(NC1CCCC1)C1CC(=O)N(c2ccc(F)cc2)C1 (stereo not drawn),-9.08% (inactive),–
CCCCCN(C(=O)CCC(=O)OCC(=O)NC1CCC(C)CC1)c1c(N)n(CCCC)c(=O)[nH]c1=O (stereo not drawn),–,14.7 µM (active)
COc1ccc(C(=O)Nc2ccccc2C(=O)NCc2ccco2)cc1,5.08% (inactive),–
COc1ccc(S(=O)(=O)N2CCOCC2)cc1NC(=O)Cc1coc2cc(C)ccc12,-11.9% (inactive),–
COc1cc(-c2n[nH]c(=S)n2Cc2ccccc2)cc(OC)c1OC,-5.2% (inactive),–

SMILES,"activity change, negative = inhibition",Potency
C#CCOCCOCCOCCNc1nc(N2CCN(C(=O)CCCCCCCCCCNC(=O)[C@H](CCCCN)n3cc(C)nn3)CC2)nc(N2CCN(C(=O)CCCCCCCCCCNC(=O)[C@H](CO)n3cc(CCCSC)nn3)CC2)n1,–,0.294 µM (active)
O=C(O)C1CCCCC1C(=O)N1CCN(S(=O)(=O)c2ccc(F)cc2)CC1 (stereo not drawn),29.1% (inactive),–
NC(=O)COC(=O)/C=C/c1ccc2ccccc2n1,0.945% (inactive),–
COc1ccccc1CNC(=O)COn1nnc2ccc(S(=O)(=O)N3CCOCC3)cc21,-2.01% (inactive),–
COc1ccc(F)c(-c2nc(CN3CCC(c4ccccc4)CC3)c(C)o2)c1,-24.4% (inactive),–
COc1ccccc1C(CNC(=O)c1cccc(S(=O)(=O)Nc2ccc(F)cc2)c1)N(C)C (stereo not drawn),–,8.28 µM (active)
Nc1cccc(-c2cc(-c3ccccc3)nc(-c3cccc(N)c3)n2)c1,–,10.4 µM (active)
CCCCSc1nnc2c(n1)OC=Nc1ccccc1-2,23.8% (inactive),–
COc1ccc(CCNC(=O)c2ccco2)cc1,–,7.38 µM (active)
CCC(=O)N(Cc1ccccc1)c1ccccn1,14.9% (inactive),–
COc1ccc(C(=O)COC(=O)Cn2cnc3c2c(=O)n(C)c(=O)n3C)c(OC)c1,-24.7% (inactive),–
O=C(CSc1nc2ccccc2[nH]1)c1cccs1,5.77% (inactive),–
CCN(CC(=O)NCc1cccs1)C(=O)/C=C/c1ccc(C)cc1,-23.7% (inactive),–
COc1ccc(N2C(=O)C(CC(=O)Nc3ccccc3)N(Cc3ccc(OC)c(OC)c3)C2=O)cc1 (stereo not drawn),10.9% (inactive),–
COc1ccc(C2CC(c3cccs3)=Nc3ccccc3S2)cc1OC (stereo not drawn),11.8% (inactive),–
O=[N+]([O-])c1ccc(O)c(/C=N/Nc2ccccc2[N+](=O)[O-])c1,8.78% (inactive),–
CCN(C(=O)COc1ccc(C(=O)c2ccccc2)cc1)c1ccccc1,–,11.7 µM (active)
CC(=O)N(Cc1cc(=O)[nH]c2ccccc12)c1ccc(C)cc1C,-0.0262% (inactive),–
Oc1ccc(/C=N/NC2=NCCCCC2)c(O)c1,27.9% (inactive),–
CCOc1c(Nc2cccc(Cl)c2)c(=O)c1=O,–,11.7 µM (active)
CN(C)c1ccc(C2N(C)C(=O)c3ccccc3N2C)cc1 (stereo not drawn),0% (inactive),–
O=C(NCc1ccc(Cl)cc1)NCc1ccc(Cl)cc1,0.842% (inactive),–
CCCn1nnc2sc3c(c2c1=O)CCC(C)C3 (stereo not drawn),–,11.7 µM (active)
CCOC(=O)c1sc(NC(=O)c2sc(C)nc2C)nc1C,32.2% (inactive),–
Cn1c(=O)c2c(SCC(=O)N3CCOCC3)nc(C3CC3)nc2n(C)c1=O,27.7% (inactive),–
COc1ccc(C2=NN(C(=O)CCC(=O)O)C(c3cccs3)C2)cc1OC (stereo not drawn),23.4% (inactive),–

SMILES,"activity change, negative = inhibition",Potency
O=C(N/N=C/c1cccnc1)c1cc2ccccc2cc1O,-0.65% (inactive),–
COc1ccc(-c2c3c(=O)n(C)c(=O)n(C)c3cn2-c2cccc(OC)c2)cc1,13.8% (inactive),–
CN(CC(=O)NCc1ccc2c(c1)OCO2)CC(=O)Nc1ccc(F)c(F)c1F,-27.8% (inactive),–
Cc1ccc(S(=O)(=O)N2CCOCC2)cc1NC(=O)CSc1nnc(N)s1,-4.94% (inactive),–
CN1C(=O)C2(OCCCO2)c2cc(Cl)ccc21,-11.2% (inactive),–
CCCCNC(=O)CN1C(=O)NC(Cc2ccccc2)(Cc2ccccc2)C1=O,7.91% (inactive),–
CCOCCCNC(=O)c1ccc(CS(=O)(=O)c2cccc(C(F)(F)F)c2)o1,-15.9% (inactive),–
Cc1csc(NC(=O)CSc2nc(=O)cc(N)n2-c2ccc(F)cc2)n1,21.5% (inactive),–
Cc1cccc(NC(=O)c2sc3nc4c(c(-c5ccco5)c3c2N)CCC4)c1,–,1.85 µM (active)
NS(=O)(=O)c1ccc(CCNS(=O)(=O)c2cccc3cccnc23)cc1,–,1.17 µM (active)
O=C(Cc1nc2ccccc2[nH]c1=O)c1ccc(Cl)cc1,141% (inactive),–
CCOc1cc(/C=C/c2nc3ccccc3c(=O)[nH]2)cc(Br)c1OC,-29.4% (inactive),–
CC(C)Cc1nnc(NC(=O)CCc2ccccc2)s1,-25% (inactive),–
O=S(=O)(NC1CCCCC1N1CCCCC1)c1ccc(Cl)cc1 (stereo not drawn),2.85% (inactive),–
COc1ccc(C(=O)Nc2ccc3c(c2)OCO3)cc1OC,155% (inactive),–
Cn1c(CCN2CCCC2)nc2cc(NS(=O)(=O)c3ccccc3)ccc21,-19.7% (inactive),–
COc1ccccc1C(=O)NN1C(=O)C2C3C=CC(O3)C2C1=O (stereo not drawn),12.9% (inactive),–
C#CCOCCOCCOCCNc1nc(N2CCN(C(=O)[C@H](CCCCN)n3cc(CCC(=O)O)nn3)CC2)nc(N2CCN(C(=O)[C@H](CCCCN)n3cc(CC(C)O)nn3)CC2)n1 (stereo partly drawn),87.4% (inactive),–
CCOc1ccc(C(=O)Nc2ccc(S(=O)(=O)Nc3cc(C)on3)cc2)cc1,–,2.94 µM (active)
CCc1ccc(-c2nn(-c3ccccc3C)cc2C(=O)N2CCN(C3CCS(=O)(=O)C3)CC2)cc1 (stereo not drawn),-29% (inactive),–
Cc1ccc(SCC(=O)NNC(=O)c2ccc(S(C)(=O)=O)cc2)cc1,48.6% (inactive),–
CC(=O)Nc1cccc(NC(=O)c2ccc3c(c2)CCN3S(C)(=O)=O)c1,-3.65% (inactive),–
Cc1ccc(C(C)C)c(OCCSc2nc3ccccc3n2CC(=O)O)c1,–,13.1 µM (active)
COc1cc(NS(=O)(=O)c2ccc(NC(=O)c3ccc([N+](=O)[O-])cc3)cc2)ncn1,-1.66% (inactive),–
CCOC(=O)c1cn(Cc2cccc(C)c2)nn1,-7.81% (inactive),–
